Reference: PubChem BioAssay (NCATS)
Where “and” joins values, the source holds several entries; their conditions need not be identical. Equal values may be shown once. Results filed as inconclusive are left out. Entries that show only a call come without a potency. A number with no mark means an inactive call. Calls of active or inactive are those of the source. The call rests on the fitted dose curve; in most records, active means well fitted curve in the direction sought with a large enough effect; inconclusive means small, poorly fitted or top-dose-only effect, or another doubt; inactive means no such curve, though single readings can be large; an effect the other way counts as inactive or inconclusive.

What was measured:
[1] = molecular target: Cytochrome P450 3A7 (Homo sapiens) (UniProt P24462); experiment: Cytochrome P450 family 3 subfamily A member 7 (CYP3A7) small molecule antagonists: luciferase biochemical qHTS assay (AID 1963596); further: nearly all actives have a fitted effect of over 40% in size
Chain of Cytochrome P450 3A7 (Homo sapiens) (P24462 whole entry, looked up): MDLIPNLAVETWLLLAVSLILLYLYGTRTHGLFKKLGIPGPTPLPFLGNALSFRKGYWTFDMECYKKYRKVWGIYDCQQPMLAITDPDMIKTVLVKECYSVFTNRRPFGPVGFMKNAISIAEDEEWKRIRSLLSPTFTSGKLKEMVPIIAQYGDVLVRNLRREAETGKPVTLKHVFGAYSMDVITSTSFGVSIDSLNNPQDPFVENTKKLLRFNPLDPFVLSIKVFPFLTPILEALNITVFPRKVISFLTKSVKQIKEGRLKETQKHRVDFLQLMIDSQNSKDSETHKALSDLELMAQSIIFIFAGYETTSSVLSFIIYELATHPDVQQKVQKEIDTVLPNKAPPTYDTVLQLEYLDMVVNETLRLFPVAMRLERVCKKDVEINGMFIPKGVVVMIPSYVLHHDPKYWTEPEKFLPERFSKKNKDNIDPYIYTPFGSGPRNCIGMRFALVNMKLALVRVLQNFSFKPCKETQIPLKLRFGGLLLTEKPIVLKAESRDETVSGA
In short: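 P450-Glo luminescent assay: CYP3A7 enzyme converts a proluciferin substrate to luciferin, detected by luciferase reagent; light proportional to activity. Compounds in DMSO preincubated 10 min with enzyme-substrate mix at room temperature, then NADPH regeneration added for 1 h.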

[2] = Viability qHTS for spleen associated tyrosine kinase inhibitor (SYKi) naive MV4-11 cells (AID 1963823); further: nearly all actives have a fitted effect of over 40% in size; further: potency means the concentration at half of the fitted maximal effect
In short: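 Viability of MV4-11 AML cells lacking prior SYK inhibitor exposure is scored by CellTiter-Glo luminescence following 72 hr compound incubation at 37 C, 5% CO2, seeded at 500 cells per well.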

[3] = Viability qHTS for spleen associated tyrosine kinase inhibitor (SYKi) drug resistant MV4-11 cells (AID 1963824); further: nearly all actives have a fitted effect of over 35% in size; further: potency means the concentration at half of the fitted maximal effect
In short: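 CellTiter-Glo luminescence, read 10 min after reagent addition, reports viability after a 72 hr compound exposure. Cells are an MV4-11 line made resistant to SYK inhibition, seeded at 500 per well onto compound-containing plates.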

[4] = Cellular viability qHTS for adrenocortical cancer (ACC) cell line NCI-H295R (AID 1963990); further: nearly all actives have a fitted effect of over 60% in size
In short: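 Readout: CellTiter-Glo luminescence, 20 min RT. Exposure: 48 h, 37C/5% CO2. Cells: NCI-H295R, ITS-DMEM serum-free. Range: up to 46 uM. Analysis: 4PL fit, IC50 plus efficacy.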

[5] = Cellular viability qHTS for adrenocortical cancer (ACC) cell line SW-13 (AID 1963989); settings: SW-13 ACC cells viability, CellTiter-Glo, 48 h; activity (max response): stronger effect = lower value;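 further: cells grown in serum-free medium with ITS supplement; nearly all actives have a fitted effect of over 65% in size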
In short: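 Compound titrations (up to 46 uM final, in DMSO) were applied to SW-13 cells for 48 h at 37C/5% CO2. Reading used CellTiter-Glo after 20 min at room temperature; fitted curves yielded IC50 and efficacy.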

SMILES	Potency [1]	Potency [2]	Potency [3]	Potency [4]	activity (max response) [5] [%]
[O-][n+]1cccc(/C(Cl)=N/OC[C@@H](O)CN2CCCCC2)c1	inactive	inactive	inactive	inactive	
CC(=O)NC(=O)c1ccccc1O	inactive	inactive	inactive	inactive	
OC[C@@H](O)[C@@H](O[C@@H]1O[C@H](CO)[C@H](O)[C@H](O)[C@H]1O)[C@H](O)[C@@H](O)CO	inactive	inactive	inactive	inactive	1.27
CCCCCCCCCCCCCCCCCCO	inactive	inactive	inactive	inactive	-0.0263
Cc1cc(NS(=O)(=O)c2ccc(N)cc2)nc(C)n1	inactive	inactive	inactive	inactive	
CN(C)CCOC(C)(c1ccccc1)c1ccccn1 (stereo not drawn)	inactive	inactive	inactive	inactive	
CC1(C)Oc2ccc(C#N)cc2[C@@H](N2CCCC2=O)[C@@H]1O	inactive	inactive	inactive	inactive	
CC(C)C(=O)c1c(C(C)C)nn2ccccc12	inactive	inactive	inactive	inactive	
COC(=O)/C=C(/C)N	inactive	16.8 µM (active)	inactive	inactive	
COC(=O)CCc1ccc(OCC(O)CNC(C)C)cc1 (stereo not drawn)	inactive	inactive	inactive	inactive	-6.6
O=c1[nH]c(=O)n([C@H]2CCCO2)cc1F	inactive	14.6 µM (active)	10.6 µM (active) and 9.2 µM (active)	inactive	-5.11
Nc1nnnn1-c1ccccc1	inactive	inactive	inactive	inactive	1.62
